Data: paper PMC5540273 (PLoS ONE, 2017)
Where two headings read alike, the source gives them in different places.

Key:
[1] = system: T1, GRK2; details: concentration: 1 μM, replicates: in singlicate; n = 1
T1 construct: gene ADRBK1

[2] = system: T2, GRK3; details: concentration: 1 μM, replicates: in singlicate; n = 1
T2 construct: gene ADRBK2

[3] = system: GRK4; details: concentration: 1 μM, replicates: in singlicate; n = 1
[4] = system: GRK7; details: concentration: 1 μM, replicates: in singlicate; n = 1
[5] = system: GSK3A; details: concentration: 1 μM, replicates: in singlicate; n = 1
[6] = system: GSK3B; details: n = 1
[7] = system: T3, HASPIN; details: concentration: 1 μM, replicates: in singlicate; n = 1
T3 construct: gene GSG2

[8] = system: HCK; details: concentration: 1 μM, replicates: in singlicate; n = 1
[9] = system: HIPK1; details: concentration: 1 μM, replicates: in singlicate; n = 1
[10] = system: HIPK2; details: concentration: 1 μM, replicates: in singlicate; n = 1
[11] = concentration: 1 μM, replicates: in singlicate
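Note: KINOMEscan kinase panel screen.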

Row | Compound | %Inh [1] | %Inh [2] | %Inh [3] | %Inh [4] | %Inh [5] | %Inh [6, 11] | %Inh [7] | %Inh [8] | %Inh [9] | %Inh [10] | %Inh ([6]; 1 µM)
1 | O=c1cc(N2CCOCC2)nc2n(Cc3ccc(F)c(Cl)c3)ccn12 [GSK2297099] | 0% | 0% | 0% | 0% | 0% | 8% | 0% | 0% | 7% | 0% | 
2 | COc1ccc(-n2cnc3c(N)ncnc32)cc1 [SKF-97236] | 12% | 0% | 22% | 3% | 6% | 15% | 0% | 0% | 24% | 5% | 
3 | CCc1nc(-c2cccc(C)c2)c(-c2ccncc2)s1 | 0% | 0% | 0% | 0% | 27% | 0% | 0% | 21% | 30% | 0% | 
4 | COc1ccc(CNC(=O)NC2CCN(c3ccnc(Nc4ccc(F)cc4)n3)C2)cc1 (centres unmarked) [GSK1379706] | 0% | 51% | 19% | 0% | 23% | 1% | 32% | 0% | 19% | 13% | 
5 | Cc1nc(N(C)[C@H]2CN(C(=O)CC#N)CC[C@H]2C)c2cc[nH]c2n1 | 0% | 0% | 0% | 0% | 9% | 0% | 0% | 0% | 6% | 0% | 
6 | Nc1ncnc2c1ncn2-c1ccc(Cl)cc1 [AH2635] | 0% | 41% | 0% | 0% | 14% | 0% | 21% | 0% | 0% | 0% | 
7 | Fc1cccc(CSc2nnc(-c3ccc4c(c3)CCO4)o2)c1 | 35% | 10% | 0% | 19% | 64% |  | 20% | 1% | 18% | 30% | 37%
8 | COc1cc(Nc2nccc(N3CCC(NC(=O)C(C)c4ccc(Cl)cc4)C3)n2)cc(OC)c1OC (centres unmarked) [GSK1379757] | 0% | 17% | 37% | 0% | 0% | 0% | 21% | 11% | 0% | 0% | 
9 | Cc1ccccc1COc1cc(-n2cnc3cc(Cl)ccc32)sc1C(N)=O [GW813349] | 0% | 0% | 2% | 0% | 17% | 14% | 16% | 11% | 30% | 24% | 
10 | COc1cc2nccc(Nc3cccc(Oc4ccccc4)c3)c2cc1OC.Cl [GW284543] | 28% | 16% | 7% | 0% | 5% | 0% | 11% | 44% | 0% | 25% | 
11 | Cc1nn2c(=O)cc(N3CCOCC3)nc2n1Cc1cccc(Cl)c1Cl [GSK2342769] | 0% | 83% | 2% | 0% | 10% | 13% | 8% | 0% | 0% | 0% | 
12 | COc1cccc(-n2cnc3c(N)ncnc32)c1 [SKF-97416] | 0% | 11% | 10% | 27% | 0% | 35% | 0% | 8% | 18% | 22% | 
13 | CCC(=O)c1c(-c2ccccc2)c2cc(Cl)ccc2c(=O)n1Cc1cc(C(=O)NC2CC2)n(C)n1 | 0% | 23% | 0% | 12% | 0% | 13% | 25% | 22% | 0% | 8% | 
14 | Nc1nc(N)c2nc(-c3ccccc3)[nH]c2n1 [SKF-12778] | 13% | 9% | 18% | 4% | 0% | 0% | 0% | 3% | 5% | 11% | 
15 | Nc1n[nH]c2ncc(-c3ccccc3)cc12 [SB-517081] | 0% | 22% | 21% | 0% | 34% |  | 0% | 0% | 0% | 0% | 20%
16 | COc1cc(OC)cc(-c2cc3cnc(N)nc3nc2NC(=O)NC(C)(C)C)c1 | 0% | 0% | 13% | 9% | 0% | 0% | 0% | 0% | 15% | 0% | 

Row | Compound | %Inh [1] | %Inh [2] | %Inh [3] | %Inh [4] | %Inh [5] | %Inh [6, 11] | %Inh [7] | %Inh [8] | %Inh [9] | %Inh [10] | %Inh ([6]; 1 µM)
17 | C[C@@H]1CC[C@H](C(=O)NC2CCCCC2)CN1c1cc(-c2ccc3c(N)n[nH]c3c2)nc(N)n1 [GSK2291363] | 0% | 32% | 45% | 0% | 5% | 17% | 2% | 0% | 9% | 0% | 
18 | COc1cc2ncn(-c3cc(OCCCc4ccccc4)c(C(N)=O)s3)c2cc1OC [GSK205189] | 0% | 0% | 13% | 0% | 10% | 0% | 0% | 4% | 9% | 0% | 
19 | Cc1cccc(-c2cc(-c3c[nH]nc3-c3ccccn3)ccn2)c1 [GW679395] | 0% | 39% | 0% | 0% | 17% | 7% | 25% | 0% | 0% | 0% | 
20 | FC(F)(F)c1ccc(-c2ncn(CCCN3CCOCC3)c2-c2ccncc2)cc1 [SB-217780] | 5% | 0% | 26% | 0% | 0% | 25% | 11% | 8% | 18% | 52% | 
21 | CCS(=O)c1ccc(-c2coc3ccc(-c4nnc(C)o4)cc23)cc1 (centres unmarked) | 0% | 5% | 21% | 19% | 91.6% | 58% | 17% | 33% | 30% | 43% | 
22 | COc1ccc(Nc2nccc(N3CCC(NS(=O)(=O)c4ccc(NC(C)=O)cc4)C3)n2)cc1 (centres unmarked) [GSK1379729] | 3% | 0% | 49% | 0% | 0% | 7% | 19% | 7% | 0% | 20% | 
23 | COc1cccc(C2=C(N(C)c3ccccc3)C(=O)NC2=O)c1 [SB-334865] | 0% | 5% | 0% | 0% | 0% | 24% | 2% | 0% | 0% | 0% | 
24 | CN1C(=O)C(Nc2cc(Cl)c(O)c(Cl)c2)=C(c2ccc(Cl)cc2)C1=O [SB-404321] | 22% | 28% | 96.7% | 0% | 0% | 0% | 0% | 0% | 0% | 38% | 
25 | Nc1nc(-c2ccccc2F)c(-c2ccnc3ccccc23)s1 [GW560459] | 0% | 50% | 0% | 0% | 3% | 0% | 25% | 0% | 0% | 0% | 
26 | COc1cc2nccc(Nc3ccc(OCc4ccc(NC(C)=O)cc4)cc3)c2cc1OC.Cl [GW440135] | 0% | 17% | 23% | 4% | 0% | 0% | 18% | 0% | 0% | 0% | 
27 | CCn1c(-c2nonc2N)nc2ccccc21 [SB-693162/GW549034] | 0% | 14% | 30% | 25% | 0% | 37% | 0% | 0% | 29% | 45% | 
28 | Cc1cccc(-c2nc(Nc3ccc4c(cnn4C)c3)c3ccccc3n2)n1 [GW876731] | 16% | 5% | 0% | 15% | 18% | 0% | 11% | 0% | 0% | 14% | 
29 | CC(C)(C)c1ccc(C(=O)Nc2cn3cc(-c4ccccc4)ccc3n2)cc1 | 0% | 0% | 26% | 0% | 12% | 30% | 0% | 13% | 43% | 52% | 
30 | O=C(Nc1n[nH]c2cc(-c3ccccc3F)ccc12)C1CC1 [SB-733371] | 0% | 0% | 26% | 0% | 24% | 19% | 22% | 0% | 2% | 0% | 
31 | Cc1ccc(-c2ccc3c(ccc4sc5c(c43)NC[C@@H](C)N=C5N(C)C)n2)cn1 | 0% | 1% | 0% | 0% | 0% | 0% | 23% | 14% | 0% | 0% | 
32 | CCc1ccc(-c2ccc3c(c2)-c2nn(C)cc2S(=O)(=O)N3C)cc1 | 0% | 0% | 0% | 0% | 30% | 0% | 23% | 2% | 0% | 0% | 
